Screening results as filed in PubChem BioAssay.
Only some compounds are listed: those with a hit (about 19% of all), similar ones and a draw of the others.
TDP1 cell CPT: DT40-hTDP1 cell growth loss with CPT; chicken DT40 Tdp1-/-;hTDP1 cells + 20 nM CPT, ATP luminescence, 48 h; Potency, µM (highest dose often 46.2 µM), for inactives: at the highest dose activity change, negative = growth inhibition, most hits filed as inhibitors; 12% of 420,000 active; AID 686979; further: potency means the concentration at half of the fitted maximal effect; on the % scale 0 is the no-effect control and ±100 the full control effect; nearly all actives have a fitted effect of over 55% in size
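Chicken DT40 Tdp1-/- cells complemented with human TDP1, 400 cells/well, exposed to compounds plus 20 nM camptothecin for at least 48 h at 37 C; viability read as ATP content by CellTiter-Glo luminescence.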
SW480 rereplic: inducers of DNA re-replication in SW480 colon cancer cells; SW480 DNA re-replication, Hoechst DNA content imaging, 48 h; Potency, µM (series often up to 46.1 µM), for inactives: top-dose re-replication activation, usual class: activators; 1.8% of 340,000 active; further: potency means the concentration at half of the fitted maximal effect; % of control where 0% means no effect; nearly all actives have a fitted effect of over 55% in size
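SW480 cells exposed to compounds for 48 hr at 37 C, 5% CO2, then Hoechst-stained 40 min. Nuclear DNA content imaged by fluorescence scanning (405 nm excitation, 500-530 nm emission); re-replication scored as increased high-intensity nuclei.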
IL-1B inflam inh: blocks inflammasome-driven IL-1 beta release; 4.7% of 360,000 active; activity change, % at 57.5 µM; AID 743279; THP-1 LPS/ATP IL-1B secretion, AlphaLISA, 16 h; stronger effect = lower value; in the data active means activity change below about -50%; inconclusive means mostly about -30% to -49%; further: on the % scale 0 is the no-effect control and ±100 the full control effect
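THP-1 cells pretreated 1 hr with compounds (up to 57.5 uM final), then stimulated with LPS (250 ng/mL final) plus ATP (1.25 mM final); secreted IL-1B measured by AlphaLISA after 16 hr, decreased signal indicating inhibition.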
MCF10A rereplic: induces DNA re-replication in MCF 10a normal breast cells; MCF 10A DNA re-replication, Hoechst nuclear intensity, 48 h; Potency, µM (doses to about 46.1 µM), for inactives: at the top dose activity, positive = re-replication, most hits filed as activators; 2.9% of 350,000 active; AID 624296; further: potency means the concentration at half of the fitted maximal effect; % of control where 0% means no effect; nearly all actives have a fitted effect of over 50% in size
TDP1 cell noCPT: qHTS for Inhibitors of human tyrosyl-DNA phosphodiesterase 1 (TDP1): qHTS in cells in absence of CPT. Potency, µM (titrated, usually from 46.2 µM), for inactives: at the top dose activity change, negative = growth inhibition, most hits filed as inhibitors. 15% of 420,000 active. AID 686978, 2013. DT40 Tdp1-/- hTDP1 cells, no CPT, ATP luminescence, 48 h; further: potency means the concentration at half of the fitted maximal effect; on the % scale 0 is the no-effect control and ±100 the full control effect; nearly all actives have a fitted effect of over 55% in size
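Growth of hTDP1-complemented DT40 Tdp1-knockout cells is measured by ATP luminescence after at least 48 hr compound exposure at 37 °C, with DMSO substituting for the 20 nM CPT used in the parallel screen.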
BCR signal inh: inhibitors of chronic active B-cell receptor signaling; 0.05% of 340,000 active; ABC-DLBCL IkBa-CBG/CBR reporter, luminescence ratio, 4 h; AID 493014; Potency, µM (top dose mostly 46.1 µM), inactives show at the top dose activity change, negative = inhibition, actives largely listed as inhibitors; active means well fitted inhibition curve with a large enough effect in the signal ratio, with a control signal flat, not every such curve was filed as active; inconclusive means small, poorly fitted or top-dose-only effect, or effect the other way, or a change in a side signal; the % refers to the signal ratio;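 further: potency means the concentration at half of the fitted maximal effect; plate controls were basal doxycycline-induced cells for no effect and cells given 10 µM MG132 for full effect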
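Concentration-response series (up to 46 uM) were applied to TMD8 dual-reporter cells for 4 h at 37C with doxycycline. Green/red ratio, after filter-overlap correction, defined %Activity; red signal alone was normalised to basal cells and zero luminescence.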
* marks the source's active call; other numbers are inactive results; ? = inconclusive; . = no result given; [ ] = dose if it differs, or a comment. Unless noted, the call rests on the fitted dose curve; in most records, active means well fitted curve in the direction sought with a large enough effect; inconclusive means small, poorly fitted or top-dose-only effect, or another doubt; inactive means no such curve, though single readings can be large; an effect the other way counts as inactive or inconclusive.

SMILES	TDP1 cell CPT	SW480 rereplic	IL-1B inflam inh	MCF10A rereplic	TDP1 cell noCPT	BCR signal inh
Cc1cccc(Nc2c(-c3cccs3)nc3nc(C)cc(C)n23)c1	26µM*	.	.	.	?	.
COc1cc(/C=C(\C#N)c2nc(-c3cc4ccccc4oc3=O)cs2)ccc1O	18µM*	-4%	23	0.92µM*	18µM*	2%
Cc1nc2ccccn2c(=O)c1NC(=O)c1ccc2c(c1)OCO2	3%	.	16	.	-7%	.
Cc1ccc2c(c1)N(C(=O)N1CCC(C(=O)NCc3cccc(Br)c3)CC1)CCO2	?	.	.	.	21µM*	.
C[C@H]1CCCCO[C@@H](CN(C)S(=O)(=O)c2ccc(F)cc2)[C@@H](C)CN([C@@H](C)CO)C(=O)c2cc(NC(=O)Nc3ccc4c(c3)OCO4)ccc2O1	18µM*	.	-27	.	9.2µM*	.
C[C@@H]1CN([C@@H](C)CO)C(=O)CCCn2nncc2CO[C@H]1CN(C)S(C)(=O)=O	-16%	.	19	.	?	.
CCOc1ccc(NC(=O)CSc2ccc(-c3sc(-c4ccccc4)nc3C)nn2)cc1	-88%	.	.	.	?	.
Cc1ccc(O)c(-c2cc(C(F)(F)C(F)F)[nH]n2)c1	?	1%	-8	12%	16µM*	?
CC(=O)N1CCC2(CCCN(Cc3cc(C(F)(F)F)cc(C(F)(F)F)c3)C2)CC1	-22%	.	.	.	?	.
O=C(Nc1cccnc1)c1sc(Nc2ccccc2)nc1-c1ccccc1	?	13%	-12	16µM*	?	?
COC(=O)c1cccc(NC(=O)c2cc3sccc3n2C)c1	?	-2%	-16	-8%	21µM*	?
CCCNC(=O)C1(C)CCN(C(=O)Cc2ccc(OC)c(OC)c2)C1 (configuration not stated)	13%	.	15	.	5%	.
Cn1c(Oc2ccc(Cl)cc2)c(C=O)c2ccccc21	?	-1%[9.22 µM]	-95*	?	26µM*	?
COC(=O)c1ccc2c(=O)[nH]c(COC(=O)c3c(-c4ccccc4)noc3C)nc2c1	?	-11%	11	18%	-29%	2%
Cc1cc(C(=O)OCn2nnc3ccccc3c2=O)c(C)n1-c1ccccc1	?	1%	-9	12%	18µM*	-14%
NS(=O)(=O)c1ccc(CNC(=O)c2ccc3c(=O)n4c(nc3c2)CCC4)cc1	23%	-3%	4	-1%	3%	-1%
COCCn1c(=O)c(-c2ccc(F)cc2)nc2cnc(Nc3cccc(OC)c3)nc21	16%	.	.	.	3%	.
O=c1c(-c2cccs2)nc2cncnc2n1C1CC1	0%	.	.	.	-15%	.
CCCCCCNC(=O)O[C@@]12CN(S(=O)(=O)c3ccc(C)cc3)C[C@]1(O)Cn1c(=O)n(CCCCCC)c(=O)n1C2	0%	.	-8	.	?	.
Cc1cc2nc3c(c(C(F)(F)F)n2n1)CCCC3	1%	-4%	21	-6%	-2%	?
Cc1ccc(-n2c(=O)c3oc4ccccc4c3n(Cc3ccccc3)c2=O)cc1C	21µM*	.	.	.	13µM*	.
COc1ccc(OCC(O)Cn2cnc(-c3ccc(Br)cc3)c2)cc1 (configuration not stated)	?	-2%	39	27%	?	?
CCCc1ccc(NC(=O)C2CCN(c3cnccn3)CC2)cc1	16µM*	19%	-10	?	23µM*	-8%
O=C(CCc1nc2ccccc2c(=O)[nH]1)N1CCN(C/C=C/c2ccccc2)CC1	7.3µM*	1%	23	20%	6.5µM*	?
